The supplement of paper PMC10646978
± gives the standard deviation.

Experiments:
Conditions in all cases: modulator concentration 10 µM
[1] = tested on: RAW-Dual (murine macrophage reporter line); assay: NF-kB reporter (SEAP) activity fold change vs agonist alone; higher = enhanced NF-kB activity
In short: (§1)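 In 384-well plates holding 50 000 RAW-Dual murine macrophage reporter cells per well, compound at 10 μM final was pre-incubated for 1 hour at 37 °C, after which a PRR agonist was added overnight. Supernatant SEAP read with QUANTI-Blue at 620 nm absorbance reported NF-κB, and Lucia luciferase read with QUANTI-Luc luminescence reported IRF. Fold change values come from dividing each reporter signal by the mean of agonist-only control wells on the same plate, averaged over replicate plates with propagated errors.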

[2] = tested on: RAW-Dual (murine macrophage reporter line); assay: IRF reporter (Lucia luciferase) activity fold change vs agonist alone; higher = enhanced IRF activity
In short: as §1

[3] = tested on: RAW-Dual (murine macrophage reporter line); assay: viability score (confluency relative to resting cells, overnight) (fraction); higher = more viable, active = viable (0.7 or more)
In short: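 Confluency was the readout: RAW-Dual macrophages were imaged with IncuCyte after an overnight exposure to compound at 10 μM final. IncuCyte software produced two masks over all imaged wells. The viability score expresses confluency against resting cells, and both masks had to exceed 70% of resting cells for a compound to meet the cutoff.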

[4] = agonist: CpG ODN 1826 0.5 ug/mL

Compound | NF-kB reporter [1, 4] | NF-kB reporter ([1]; agonist: LPS 0.1 ug/mL) | NF-kB reporter ([1]; agonist: MPLA […]) | IRF reporter ([2]; agonist: 3'3'-cGAMP 10 ug/mL) | IRF reporter ([2]; agonist: LPS 0.1 ug/mL) | IRF reporter ([2]; agonist: MPLA […]) | viability score [3]
COc1ccc(-c2cc3nc(C)cc(NCCN4CCOCC4)n3n2)cc1OC | 1.11 ± 0.086 | 0.962 ± 0.076 | 0.976 ± 0.026 | 1.06 ± 0.13 | 0.998 ± 0.12 | 1.05 ± 0.22 | 0.997 (active)
Cc1ccc(C)c(Cc2cc([N+](=O)[O-])ccc2C)c1 | 0.287 ± 0.023 | 0.436 ± 0.081 | 0.726 ± 0.026 | 1.28 ± 0.081 | 1.01 ± 0.084 | 1.57 ± 0.28 | 0.996 (active)
COc1ccc(CC(N)C(=O)NC2C(CO)OC(n3cnc4c(N(C)C)ncnc43)C2O)cc1.Cl.Cl (configuration not stated) | 0.817 ± 0.068 | 0.514 ± 0.044 | 0.936 ± 0.094 | 0.699 ± 0.022 | 1.03 ± 0.13 | 1.3 ± 0.21 | 0.817 (active)
COc1ccc(S(=O)(=O)NCc2cccnc2-c2cnn(C)c2)cc1Cl | 1.1 ± 0.055 | 1.15 ± 0.12 | 1.04 ± 0.06 | 1.17 ± 0.058 | 1.11 ± 0.072 | 1.04 ± 0.19 | 0.999 (active)
CC(=O)Oc1cc2c(s1)CCN(C(C(=O)C1CC1)c1ccccc1F)C2 (configuration not stated) | 0.988 ± 0.15 | 1.2 ± 0.36 | 0.844 ± 0.05 | 0.919 ± 0.035 | 1.28 ± 0.31 | 1.1 ± 0.18 | 0.985 (active)
O=C(Nc1ccc([N+](=O)[O-])cc1)c1cc(Cl)ccc1O | 1.14 ± 0.18 | 1.02 ± 0.088 | 0.841 ± 0.081 | 0.905 ± 0.033 | 1.17 ± 0.11 | 1.28 ± 0.17 | 0.991 (active)
CCOC(=O)C1=C(C)NC(C)=C(C(=O)OCC)C1c1cccs1 | 0.836 ± 0.23 | 0.998 ± 0.089 | 0.965 ± 0.12 | 0.929 ± 0.071 | 1.09 ± 0.3 | 1.08 ± 0.25 | 0.978 (active)
CCSc1nnc(NC(=O)C2CC3CCC2C3)s1 (configuration not stated) | 0.941 ± 0.058 | 0.969 ± 0.06 | 0.884 ± 0.06 | 1.29 ± 0.098 | 1.4 ± 0.092 | 1.09 ± 0.1 | 0.94 (active)
O=C(Cn1c(=O)oc2ccccc21)N1Cc2cncnc2C1 | 0.853 ± 0.24 | 1.04 ± 0.052 | 0.988 ± 0.065 | 0.921 ± 0.042 | 0.991 ± 0.15 | 0.991 ± 0.12 | 0.998 (active)
CCOc1ccc(CC(=O)N2C3C=CCC2CC3)cc1 (configuration not stated) | 0.942 ± 0.1 | 1.09 ± 0.1 | 1.01 ± 0.061 | 1.02 ± 0.047 | 1.22 ± 0.16 | 1.31 ± 0.47 | 0.971 (active)
O=C(Cn1cnc([N+](=O)[O-])n1)Nc1cc(Oc2cccc(C(F)(F)F)c2)cc([N+](=O)[O-])c1 | 0.529 ± 0.043 | 0.806 ± 0.097 | 0.406 ± 0.043 | 0.902 ± 0.022 | 1.6 ± 0.14 | 1.51 ± 0.21 | 0.995 (active)
CCCCCCC=CCCCCCCCc1cccc(O)c1C(=O)O | 0.897 ± 0.067 | 0.987 ± 0.069 | 0.96 ± 0.029 | 0.774 ± 0.043 | 0.991 ± 0.12 | 1.06 ± 0.14 | 1 (active)
CC(=O)C1CCC2C3CC=C4CC(O)CCC4(C)C3CCC12C (configuration not stated) | 1.19 ± 0.29 | 1.1 ± 0.12 | 1.13 ± 0.074 | 0.887 ± 0.03 | 1.28 ± 0.16 | 1.32 ± 0.16 | 0.986 (active)
CC[C@H](Nc1ncnc2[nH]cnc12)c1nc2cccc(F)c2c(=O)n1-c1ccccc1 | 1.18 ± 0.27 | 0.973 ± 0.11 | 1.04 ± 0.067 | 0.641 ± 0.023 | 0.763 ± 0.073 | 0.997 ± 0.18 | 0.964 (active)
CN(C)CCN(Cc1ccccc1)Cc1cc(Cl)cc(Cl)c1O | 0.799 ± 0.063 | 0.918 ± 0.081 | 0.996 ± 0.086 | 0.947 ± 0.058 | 1.29 ± 0.074 | 1.32 ± 0.12 | 1.01 (active)
CC(C)(C)c1ccc(=O)n(CC2CN(S(C)(=O)=O)C2)n1 | 0.983 ± 0.097 | 1.13 ± 0.095 | 0.918 ± 0.092 | 1.02 ± 0.058 | 1.15 ± 0.1 | 1.1 ± 0.34 | 1.01 (active)
Cn1ncc(Cl)c1-c1cc(C(=O)N[C@H](CN)Cc2ccc(F)c(F)c2)oc1Cl | 1.13 ± 0.34 | 1.49 ± 0.11 | 1.48 ± 0.14 | 0.363 ± 0.014 | 0.597 ± 0.064 | 0.827 ± 0.079 | 0.661 (inactive)
COc1ccc([N+](=O)[O-])cc1NC(=O)c1ccccc1SC | 0.656 ± 0.079 | 0.705 ± 0.14 | 0.88 ± 0.086 | 0.945 ± 0.031 | 1.03 ± 0.23 | 1.17 ± 0.33 | 0.987 (active)
COc1ccc(-c2[nH]c(-c3cccc(OC)c3)nc2SCC(=O)NC2CCCC2)cc1 | 0.849 ± 0.074 | 1.13 ± 0.056 | 1.91 ± 0.15 | 0.438 ± 0.026 | 0.824 ± 0.044 | 1.85 ± 0.14 | 1 (active)
CC(C)CC(C(=O)Nc1ccc(Cl)cc1)N1C(=O)c2ccccc2C1=O (configuration not stated) | 1.01 ± 0.17 | 0.982 ± 0.085 | 0.938 ± 0.089 | 0.988 ± 0.053 | 1.15 ± 0.21 | 1.21 ± 0.2 | 0.6 (inactive)
CC(CN1c2ccccc2Sc2ccccc21)N(C)C.Cl (configuration not stated) | 0.789 ± 0.11 | 1.17 ± 0.29 | 0.96 ± 0.055 | 0.336 ± 0.024 | 1.16 ± 0.42 | 1.15 ± 0.091 | 0.389 (inactive)
COc1ccc(CCNc2cc(C)nc3cc(-c4ccc(OC)c(OC)c4)nn23)cc1OC | 1.18 ± 0.067 | 1.13 ± 0.086 | 1.27 ± 0.035 | 0.733 ± 0.026 | 0.978 ± 0.073 | 1.13 ± 0.11 | 1 (active)
CCCCCCCCc1ccc(CCC(N)(CO)CO)cc1.Cl | 0.687 ± 0.18 | 0.685 ± 0.047 | 1.55 ± 0.2 | 0.172 ± 0.019 | 0.673 ± 0.072 | 0.615 ± 0.15 | 0.513 (inactive)
O=C(O)c1cccnc1C(=O)O | 1.03 ± 0.087 | 1.04 ± 0.07 | 0.971 ± 0.022 | 0.941 ± 0.052 | 0.981 ± 0.12 | 0.867 ± 0.07 | 1 (active)
COc1ccccc1N1C(=O)C(=Cc2ccc3c(c2)OCO3)SC1=S | 0.99 ± 0.16 | 1.05 ± 0.17 | 0.945 ± 0.14 | 0.951 ± 0.046 | 1.2 ± 0.24 | 1.22 ± 0.36 | 0.999 (active)
Oc1c2c(nc3cc(-c4ccc(Cl)cc4)nn13)CCS2 | 1.1 ± 0.09 | 0.945 ± 0.12 | 0.973 ± 0.031 | 0.976 ± 0.038 | 0.967 ± 0.047 | 1.11 ± 0.14 | 0.998 (active)
